Test results reported in the supplement of paper PMC6992640.

Each compound was assayed on UCD52 (cells of a triple-negative basal-like breast cancer xenograft) (assay: cell viability of combination (% of vehicle); higher = less cytotoxic). Details: 1 µM; 72 h; partner dose: 10 nM.
Method: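 PDX cells were treated for 72 h with each drug at 1 µM plus carfilzomib (10 nM; 100 nM for WHIM2). Luciferase viability is expressed as percent of vehicle.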

SMILES | cell viability of combination
CC(C)C1=CC(=C2NNC(=O)N2c2ccc3c(ccn3C)c2)C(=O)C=C1O [Ganetespib (STA-9090)] + CC(C)C[C@H](NC(=O)[C@H](CCc1ccccc1)NC(=O)CN1CCOCC1)C(=O)N[C@@H](Cc1ccccc1)C(=O)N[C@@H](CC(C)C)C(=O)[C@@]1(C)CO1 [Carfilzomib] | 58.6
Cl.Cl.Fc1ccc(C(c2ccc(F)cc2)N2CCN(CC=Cc3ccccc3)CC2)cc1 [Flunarizine 2HCl] + CC(C)C[C@H](NC(=O)[C@H](CCc1ccccc1)NC(=O)CN1CCOCC1)C(=O)N[C@@H](Cc1ccccc1)C(=O)N[C@@H](CC(C)C)C(=O)[C@@]1(C)CO1 [Carfilzomib] | 61.1
COC1=C(OC)C(=O)C(CCCCCCCCCCO)=C(C)C1=O [Idebenone] + CC(C)C[C@H](NC(=O)[C@H](CCc1ccccc1)NC(=O)CN1CCOCC1)C(=O)N[C@@H](Cc1ccccc1)C(=O)N[C@@H](CC(C)C)C(=O)[C@@]1(C)CO1 [Carfilzomib] | 62
Clc1ccc(CSC(Cn2ccnc2)c2ccc(Cl)cc2Cl)cc1.O=[N+]([O-])O (stereo not given) [Sulconazole Nitrate] + CC(C)C[C@H](NC(=O)[C@H](CCc1ccccc1)NC(=O)CN1CCOCC1)C(=O)N[C@@H](Cc1ccccc1)C(=O)N[C@@H](CC(C)C)C(=O)[C@@]1(C)CO1 [Carfilzomib] | 62.1
COc1cccc2c1C(=O)c1c(O)c3c(c(O)c1C2=O)CC(O)(C(=O)CO)CC3OC1CC(N)C(O)C(C)O1.Cl (stereo not given) [Epirubicin HCl] + CC(C)C[C@H](NC(=O)[C@H](CCc1ccccc1)NC(=O)CN1CCOCC1)C(=O)N[C@@H](Cc1ccccc1)C(=O)N[C@@H](CC(C)C)C(=O)[C@@]1(C)CO1 [Carfilzomib] | 21
